# ChEMBL document CHEMBL1961873, “Compounds: GSK PKIS; Assays: Nanosyn kinase panel” (2012)
# Values joined by “and” are separate entries in the source; they are usually repeats but may differ in a detail not shown here. Equal entries are not always repeated.
# Experiments:
# [1] = molecular target: T1, Aurora kinase A (Homo sapiens) (UniProt O14965); conditions: at 1 µM;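 further: values are mean percent inhibition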
# T1 sequence (whole entry): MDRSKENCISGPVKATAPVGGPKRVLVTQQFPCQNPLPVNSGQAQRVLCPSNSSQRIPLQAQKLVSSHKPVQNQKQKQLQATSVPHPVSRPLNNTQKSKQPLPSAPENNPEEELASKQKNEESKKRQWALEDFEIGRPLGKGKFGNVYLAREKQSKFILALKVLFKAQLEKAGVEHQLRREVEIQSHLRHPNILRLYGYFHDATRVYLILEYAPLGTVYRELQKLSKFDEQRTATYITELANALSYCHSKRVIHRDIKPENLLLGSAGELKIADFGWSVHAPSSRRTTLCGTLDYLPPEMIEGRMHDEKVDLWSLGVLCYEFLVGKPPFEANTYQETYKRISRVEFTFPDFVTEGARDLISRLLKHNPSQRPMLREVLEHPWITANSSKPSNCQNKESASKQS
# [2] = molecular target: Aurora kinase B (Homo sapiens) (UniProt Q96GD4); conditions: at 0.1 µM
# [3] = molecular target: Aurora kinase B (Homo sapiens) (UniProt Q96GD4); conditions: at 1 µM
# [4] = molecular target: T2, Aurora kinase C (Homo sapiens) (UniProt Q9UQB9); conditions: at 0.1 µM
# T2 sequence (whole entry): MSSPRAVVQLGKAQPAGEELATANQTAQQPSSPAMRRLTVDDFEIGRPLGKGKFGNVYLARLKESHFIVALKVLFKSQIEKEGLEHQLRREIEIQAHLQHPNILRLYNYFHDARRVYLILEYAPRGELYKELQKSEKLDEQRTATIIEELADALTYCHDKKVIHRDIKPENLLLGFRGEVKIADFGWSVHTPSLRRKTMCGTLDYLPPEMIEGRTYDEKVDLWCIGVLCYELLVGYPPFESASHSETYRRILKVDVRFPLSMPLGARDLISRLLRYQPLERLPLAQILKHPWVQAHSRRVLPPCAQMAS
# [5] = molecular target: T2, Aurora kinase C (Homo sapiens); conditions: at 1 µM
# [6] = molecular target: Serine/threonine-protein kinase 10 (Homo sapiens) (UniProt O94804); conditions: at 0.1 µM
# [7] = molecular target: Serine/threonine-protein kinase 10 (Homo sapiens) (UniProt O94804); conditions: at 1 µM
# [8] = molecular target: T3, Mitogen-activated protein kinase kinase kinase kinase 2 (Homo sapiens) (UniProt Q12851); conditions: at 0.1 µM
# T3 sequence (whole entry): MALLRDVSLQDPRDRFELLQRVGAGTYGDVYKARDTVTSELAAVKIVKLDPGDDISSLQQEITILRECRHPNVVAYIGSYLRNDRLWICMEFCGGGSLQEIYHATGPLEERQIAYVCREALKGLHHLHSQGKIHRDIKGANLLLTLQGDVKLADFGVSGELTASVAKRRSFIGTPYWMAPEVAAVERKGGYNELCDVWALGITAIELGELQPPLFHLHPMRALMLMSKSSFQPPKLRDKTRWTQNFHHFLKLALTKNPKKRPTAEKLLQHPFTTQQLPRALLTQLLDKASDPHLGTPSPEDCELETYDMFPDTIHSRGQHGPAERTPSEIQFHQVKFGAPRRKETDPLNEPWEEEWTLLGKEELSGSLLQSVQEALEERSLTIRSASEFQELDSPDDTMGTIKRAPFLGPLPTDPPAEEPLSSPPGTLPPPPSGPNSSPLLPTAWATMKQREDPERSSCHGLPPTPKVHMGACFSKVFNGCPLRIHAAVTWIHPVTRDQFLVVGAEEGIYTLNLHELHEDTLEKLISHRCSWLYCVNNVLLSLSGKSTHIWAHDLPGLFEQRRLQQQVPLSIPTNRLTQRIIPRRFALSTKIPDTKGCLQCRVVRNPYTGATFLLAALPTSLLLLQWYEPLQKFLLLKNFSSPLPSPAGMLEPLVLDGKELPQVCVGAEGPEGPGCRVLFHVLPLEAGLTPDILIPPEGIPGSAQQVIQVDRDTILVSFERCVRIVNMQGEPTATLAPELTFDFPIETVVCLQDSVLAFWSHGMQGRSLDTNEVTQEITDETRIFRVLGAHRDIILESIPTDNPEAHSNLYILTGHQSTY
# [9] = molecular target: T3, Mitogen-activated protein kinase kinase kinase kinase 2 (Homo sapiens); conditions: at 1 µM
# [10] = molecular target: Mitogen-activated protein kinase kinase kinase kinase 4 (Homo sapiens) (UniProt O95819); conditions: at 0.1 µM
# [11] = molecular target: Mitogen-activated protein kinase kinase kinase kinase 4 (Homo sapiens) (UniProt O95819); conditions: at 1 µM
# [12] = molecular target: Dual specificity mitogen-activated protein kinase kinase 1 (Homo sapiens) (UniProt Q02750); conditions: at 0.1 µM
# [13] = molecular target: Dual specificity mitogen-activated protein kinase kinase 1 (Homo sapiens) (UniProt Q02750); conditions: at 1 µM
# [14] = molecular target: Misshapen-like kinase 1 (Homo sapiens) (UniProt Q8N4C8); conditions: at 0.1 µM
# [15] = molecular target: Misshapen-like kinase 1 (Homo sapiens) (UniProt Q8N4C8); conditions: at 1 µM
# [16] = molecular target: T4, Serine/threonine-protein kinase 4 (Homo sapiens) (UniProt Q13043); conditions: at 0.1 µM
# T4 sequence (whole entry): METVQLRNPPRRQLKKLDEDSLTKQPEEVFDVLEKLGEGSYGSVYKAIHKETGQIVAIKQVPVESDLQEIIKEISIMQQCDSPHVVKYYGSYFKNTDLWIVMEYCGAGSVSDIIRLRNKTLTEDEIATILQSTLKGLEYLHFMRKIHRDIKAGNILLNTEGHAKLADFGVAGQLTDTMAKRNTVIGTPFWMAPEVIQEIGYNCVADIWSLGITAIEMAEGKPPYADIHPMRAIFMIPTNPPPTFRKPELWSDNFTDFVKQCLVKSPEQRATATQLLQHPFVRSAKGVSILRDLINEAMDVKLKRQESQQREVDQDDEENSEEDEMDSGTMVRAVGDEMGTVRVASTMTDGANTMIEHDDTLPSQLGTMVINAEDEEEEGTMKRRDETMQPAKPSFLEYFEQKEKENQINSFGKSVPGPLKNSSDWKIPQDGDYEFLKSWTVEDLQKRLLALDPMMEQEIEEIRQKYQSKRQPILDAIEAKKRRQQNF
# [17] = molecular target: T4, Serine/threonine-protein kinase 4 (Homo sapiens); conditions: at 1 µM
# [18] = molecular target: T5, Serine/threonine-protein kinase 3 (Homo sapiens) (UniProt Q13188); conditions: at 0.1 µM
# T5 sequence (whole entry): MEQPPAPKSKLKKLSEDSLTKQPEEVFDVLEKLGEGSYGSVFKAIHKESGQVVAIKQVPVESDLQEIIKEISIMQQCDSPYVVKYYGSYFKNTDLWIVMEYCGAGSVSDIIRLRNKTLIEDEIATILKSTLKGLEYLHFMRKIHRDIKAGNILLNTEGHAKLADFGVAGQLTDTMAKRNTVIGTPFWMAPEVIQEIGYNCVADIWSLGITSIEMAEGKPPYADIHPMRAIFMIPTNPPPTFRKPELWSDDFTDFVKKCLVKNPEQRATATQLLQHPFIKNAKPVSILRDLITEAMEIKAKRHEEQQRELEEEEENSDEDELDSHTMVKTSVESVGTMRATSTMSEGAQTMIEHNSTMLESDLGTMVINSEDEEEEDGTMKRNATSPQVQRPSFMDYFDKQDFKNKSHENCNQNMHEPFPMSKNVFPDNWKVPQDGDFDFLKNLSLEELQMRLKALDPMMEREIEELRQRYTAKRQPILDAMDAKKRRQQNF
# [19] = molecular target: T5, Serine/threonine-protein kinase 3 (Homo sapiens); conditions: at 1 µM
# [20] = molecular target: Serine/threonine-protein kinase 26 (Homo sapiens) (UniProt Q9P289); conditions: at 0.1 µM
# Serine/threonine-protein kinase 26 (Homo sapiens), sequence (Q9P289 2-416 limits assumed): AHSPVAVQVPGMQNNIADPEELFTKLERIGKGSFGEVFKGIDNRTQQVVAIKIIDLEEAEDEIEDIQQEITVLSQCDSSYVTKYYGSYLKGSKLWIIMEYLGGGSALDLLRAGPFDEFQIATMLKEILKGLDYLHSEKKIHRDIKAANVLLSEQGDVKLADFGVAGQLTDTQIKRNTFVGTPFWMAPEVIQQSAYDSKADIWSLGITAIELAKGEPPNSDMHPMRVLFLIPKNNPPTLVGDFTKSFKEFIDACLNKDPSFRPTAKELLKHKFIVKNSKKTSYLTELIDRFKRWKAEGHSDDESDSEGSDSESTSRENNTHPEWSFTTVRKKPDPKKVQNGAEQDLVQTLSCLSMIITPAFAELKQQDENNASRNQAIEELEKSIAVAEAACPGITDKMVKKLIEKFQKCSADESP
# Mitogen-activated protein kinase kinase kinase kinase 4 (Homo sapiens), sequence (O95819 2-1239 limits assumed): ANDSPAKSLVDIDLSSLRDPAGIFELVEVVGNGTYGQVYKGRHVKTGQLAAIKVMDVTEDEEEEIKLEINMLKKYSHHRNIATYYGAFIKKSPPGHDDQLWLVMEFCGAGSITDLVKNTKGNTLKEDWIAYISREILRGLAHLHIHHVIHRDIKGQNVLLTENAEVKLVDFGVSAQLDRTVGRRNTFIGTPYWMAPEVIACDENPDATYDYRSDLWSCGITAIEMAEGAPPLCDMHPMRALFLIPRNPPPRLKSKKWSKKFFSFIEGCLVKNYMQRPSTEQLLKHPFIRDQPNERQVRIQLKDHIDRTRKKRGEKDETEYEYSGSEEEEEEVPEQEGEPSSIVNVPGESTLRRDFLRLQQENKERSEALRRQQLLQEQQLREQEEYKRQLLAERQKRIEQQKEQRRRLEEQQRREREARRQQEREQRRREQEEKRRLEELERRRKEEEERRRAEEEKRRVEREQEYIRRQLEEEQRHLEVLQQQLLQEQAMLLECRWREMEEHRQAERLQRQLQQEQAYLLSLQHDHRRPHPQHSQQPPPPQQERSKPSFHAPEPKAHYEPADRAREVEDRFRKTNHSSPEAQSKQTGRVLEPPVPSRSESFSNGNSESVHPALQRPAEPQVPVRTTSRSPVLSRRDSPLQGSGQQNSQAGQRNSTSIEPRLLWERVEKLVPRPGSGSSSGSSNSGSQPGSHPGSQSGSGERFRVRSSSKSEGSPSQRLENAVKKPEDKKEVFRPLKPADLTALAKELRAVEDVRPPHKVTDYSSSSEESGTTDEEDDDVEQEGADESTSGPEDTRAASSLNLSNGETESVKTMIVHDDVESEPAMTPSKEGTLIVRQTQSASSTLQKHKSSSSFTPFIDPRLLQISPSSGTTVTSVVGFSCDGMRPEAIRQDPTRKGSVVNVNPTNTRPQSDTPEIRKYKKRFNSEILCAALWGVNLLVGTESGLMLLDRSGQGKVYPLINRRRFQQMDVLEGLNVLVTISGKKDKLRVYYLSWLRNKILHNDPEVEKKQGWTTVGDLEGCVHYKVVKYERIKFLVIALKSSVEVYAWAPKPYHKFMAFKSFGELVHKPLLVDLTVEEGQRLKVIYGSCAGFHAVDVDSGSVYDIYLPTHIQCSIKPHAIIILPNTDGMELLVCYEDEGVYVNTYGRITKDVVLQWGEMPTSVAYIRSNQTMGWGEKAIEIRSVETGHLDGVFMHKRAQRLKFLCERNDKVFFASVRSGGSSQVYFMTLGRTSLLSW
# Misshapen-like kinase 1 (Homo sapiens), sequence (Q8N4C8 whole entry, looked up): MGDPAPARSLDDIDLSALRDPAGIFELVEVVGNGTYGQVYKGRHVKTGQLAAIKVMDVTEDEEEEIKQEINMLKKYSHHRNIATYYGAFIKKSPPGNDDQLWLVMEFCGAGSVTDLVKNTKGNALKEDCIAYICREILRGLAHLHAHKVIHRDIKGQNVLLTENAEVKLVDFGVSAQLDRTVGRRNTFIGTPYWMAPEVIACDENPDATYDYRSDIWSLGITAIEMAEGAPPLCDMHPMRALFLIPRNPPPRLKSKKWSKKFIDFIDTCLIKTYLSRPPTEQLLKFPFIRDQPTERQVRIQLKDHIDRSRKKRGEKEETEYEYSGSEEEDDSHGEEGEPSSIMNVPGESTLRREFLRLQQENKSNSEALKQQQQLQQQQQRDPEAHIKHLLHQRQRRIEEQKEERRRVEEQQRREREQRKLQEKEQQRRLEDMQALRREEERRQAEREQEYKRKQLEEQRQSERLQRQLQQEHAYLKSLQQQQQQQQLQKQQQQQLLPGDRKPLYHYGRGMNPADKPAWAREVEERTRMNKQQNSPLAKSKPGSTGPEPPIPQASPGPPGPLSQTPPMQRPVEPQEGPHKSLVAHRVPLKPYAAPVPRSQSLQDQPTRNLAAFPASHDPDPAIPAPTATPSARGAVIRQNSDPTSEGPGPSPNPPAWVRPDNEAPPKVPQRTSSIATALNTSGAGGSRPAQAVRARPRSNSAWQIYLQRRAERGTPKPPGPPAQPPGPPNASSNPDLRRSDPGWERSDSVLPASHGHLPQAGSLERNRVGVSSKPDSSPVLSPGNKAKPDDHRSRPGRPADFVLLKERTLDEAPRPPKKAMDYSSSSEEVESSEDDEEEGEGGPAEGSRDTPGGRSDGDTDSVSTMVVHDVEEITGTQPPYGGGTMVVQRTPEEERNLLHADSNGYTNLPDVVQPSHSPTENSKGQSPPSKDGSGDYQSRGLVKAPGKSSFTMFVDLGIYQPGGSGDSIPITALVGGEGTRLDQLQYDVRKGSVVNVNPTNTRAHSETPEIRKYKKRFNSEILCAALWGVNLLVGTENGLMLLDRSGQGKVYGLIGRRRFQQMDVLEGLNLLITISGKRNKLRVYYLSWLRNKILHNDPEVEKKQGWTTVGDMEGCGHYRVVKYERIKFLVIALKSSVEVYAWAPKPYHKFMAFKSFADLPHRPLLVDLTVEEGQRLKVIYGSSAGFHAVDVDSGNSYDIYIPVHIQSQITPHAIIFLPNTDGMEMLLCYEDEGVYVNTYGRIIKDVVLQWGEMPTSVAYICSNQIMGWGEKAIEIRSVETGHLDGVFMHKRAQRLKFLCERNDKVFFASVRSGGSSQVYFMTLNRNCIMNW
# Serine/threonine-protein kinase 10 (Homo sapiens), sequence (O94804 whole entry, looked up): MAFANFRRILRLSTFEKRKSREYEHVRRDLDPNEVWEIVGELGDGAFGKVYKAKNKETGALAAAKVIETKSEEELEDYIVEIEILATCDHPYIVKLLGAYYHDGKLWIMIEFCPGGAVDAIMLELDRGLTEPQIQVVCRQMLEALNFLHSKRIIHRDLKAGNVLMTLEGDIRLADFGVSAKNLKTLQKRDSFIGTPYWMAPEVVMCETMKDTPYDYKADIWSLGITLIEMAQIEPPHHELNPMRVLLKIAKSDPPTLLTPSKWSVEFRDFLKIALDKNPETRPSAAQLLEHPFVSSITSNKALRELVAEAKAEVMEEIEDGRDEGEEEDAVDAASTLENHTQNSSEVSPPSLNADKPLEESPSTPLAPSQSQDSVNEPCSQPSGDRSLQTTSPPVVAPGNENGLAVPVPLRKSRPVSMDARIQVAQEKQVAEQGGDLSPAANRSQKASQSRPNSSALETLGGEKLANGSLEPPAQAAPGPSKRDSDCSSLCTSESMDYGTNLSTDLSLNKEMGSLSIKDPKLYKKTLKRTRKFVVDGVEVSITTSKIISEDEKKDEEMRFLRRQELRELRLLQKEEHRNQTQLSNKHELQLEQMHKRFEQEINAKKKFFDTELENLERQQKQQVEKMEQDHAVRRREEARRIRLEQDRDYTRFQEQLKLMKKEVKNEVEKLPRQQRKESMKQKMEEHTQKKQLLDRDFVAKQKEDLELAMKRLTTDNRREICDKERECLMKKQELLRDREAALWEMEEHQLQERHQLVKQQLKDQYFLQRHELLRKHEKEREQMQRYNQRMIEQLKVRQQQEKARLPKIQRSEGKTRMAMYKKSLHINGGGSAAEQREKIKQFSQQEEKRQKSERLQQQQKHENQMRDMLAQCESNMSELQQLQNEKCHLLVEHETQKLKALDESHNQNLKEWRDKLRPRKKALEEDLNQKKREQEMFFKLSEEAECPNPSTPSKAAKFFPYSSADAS
# Dual specificity mitogen-activated protein kinase kinase 1 (Homo sapiens), sequence (Q02750 whole entry): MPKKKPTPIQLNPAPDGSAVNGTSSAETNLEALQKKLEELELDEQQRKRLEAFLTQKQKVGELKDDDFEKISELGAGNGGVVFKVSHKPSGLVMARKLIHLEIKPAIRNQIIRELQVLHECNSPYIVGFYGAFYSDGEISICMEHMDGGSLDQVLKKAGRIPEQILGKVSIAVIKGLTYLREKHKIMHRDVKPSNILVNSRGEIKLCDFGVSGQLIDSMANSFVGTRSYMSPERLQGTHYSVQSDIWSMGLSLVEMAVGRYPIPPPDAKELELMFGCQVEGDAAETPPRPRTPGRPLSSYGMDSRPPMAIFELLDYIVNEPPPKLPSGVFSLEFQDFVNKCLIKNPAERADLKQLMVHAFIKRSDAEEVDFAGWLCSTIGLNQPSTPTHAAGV
# Aurora kinase B (Homo sapiens), sequence (Q96GD4 whole entry): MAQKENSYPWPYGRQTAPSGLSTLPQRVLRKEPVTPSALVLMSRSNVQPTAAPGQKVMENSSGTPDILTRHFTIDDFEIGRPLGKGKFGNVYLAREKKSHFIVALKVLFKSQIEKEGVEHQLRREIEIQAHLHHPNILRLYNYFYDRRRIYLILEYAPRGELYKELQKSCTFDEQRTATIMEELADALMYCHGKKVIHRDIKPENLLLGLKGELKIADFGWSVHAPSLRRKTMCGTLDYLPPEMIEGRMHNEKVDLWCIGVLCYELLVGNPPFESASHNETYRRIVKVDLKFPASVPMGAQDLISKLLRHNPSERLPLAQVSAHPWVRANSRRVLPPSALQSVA
structure (smiles),measurement,setting,value
COc1cccc(Nc2nccc(-c3cnn4ncccc34)n2)c1,inhibition,[1],86.4%
same,inhibition,[2],26.7%
same,inhibition,[3],72.3%
same,inhibition,[4],33.2%
same,inhibition,[5],97.3%
same,inhibition,[6],4.01%
same,inhibition,[7],17.4%
same,inhibition,[8],17.1%
same,inhibition,[9],60.1%
same,inhibition,[10],14.8%
same,inhibition,[11],63.2%
same,inhibition,[12],3.11%
same,inhibition,[13],29.1%
same,inhibition,[14],11.1%
same,inhibition,[15],57.6%
same,inhibition,[16],6.23%
same,inhibition,[17],30%
same,inhibition,[18],5.37%
same,inhibition,[19],24.6%
same,inhibition,[20],1.55%
Fc1ccc(Nc2nccc(-c3c(-c4ccc(C(F)(F)F)cc4)nn4ncccc34)n2)cc1F,inhibition,[1],14.1%
same,inhibition,[2],4.71%
same,inhibition,[3],4.62%
same,inhibition,[4],2.92%
same,inhibition,[5],12.9%
same,inhibition,[6],3.37%
same,inhibition,[7],0.68%
same,inhibition,[8],0.94%
same,inhibition,[9],1.77%
same,inhibition,[10],5.44%
same,inhibition,[11],2.77%
same,inhibition,[12],3.85%
same,inhibition,[13],3.88%
same,inhibition,[14],6.5%
same,inhibition,[15],4.38%
same,inhibition,[16],6.25%
same,inhibition,[17],7.23%
same,inhibition,[18],6.51%
same,inhibition,[19],5.09%
same,inhibition,[20],-0.69%
CN1CCN(Cc2ccc(-c3cc4ncnc(Nc5ccc(OCc6cccc(F)c6)c(Cl)c5)c4s3)o2)CC1,inhibition,[1],6.51% and 11.8%
same,inhibition,[2],16% and 13%
same,inhibition,[3],45.6% and 53%
same,inhibition,[4],4.18% and 3.42%
same,inhibition,[5],26.1% and 40.5%
same,inhibition,[6],17.4% and 22.1%
same,inhibition,[7],56.8% and 67%
same,inhibition,[8],2.1% and 1.95%
same,inhibition,[9],13% and 8.01%
same,inhibition,[10],2.96% and 6.93%
same,inhibition,[11],8.74% and 16.5%
same,inhibition,[12],3.63% and 7.76%
same,inhibition,[13],3.91% and 8.23%
same,inhibition,[14],4.62% and 8.19%
same,inhibition,[15],7.44% and 13.7%
same,inhibition,[16],2.15% and 5.51%
same,inhibition,[17],5.38% and 9.4%
same,inhibition,[18],1.94% and 6.66%
same,inhibition,[19],4.21% and 9.14%
same,inhibition,[20],-0.84% and -1.22%
CNC(=O)c1ncccc1Nc1nc(Nc2cc3c(cc2OC)CCCN3C(=O)CN(C)C)nc2[nH]ccc12,inhibition,[1],6.59%
same,inhibition,[2],3.79%
same,inhibition,[3],8.73%
same,inhibition,[4],2.36%
same,inhibition,[5],4.16%
same,inhibition,[6],7.25%
same,inhibition,[7],4.81%
same,inhibition,[8],1.56%
same,inhibition,[9],4.18%
same,inhibition,[10],4.22%
same,inhibition,[11],6.26%
same,inhibition,[12],3.03%
same,inhibition,[13],3.53%
same,inhibition,[14],5.92%
same,inhibition,[15],7.79%
same,inhibition,[16],8.58%
same,inhibition,[17],12.8%
same,inhibition,[18],8.59%
same,inhibition,[19],7.84%
same,inhibition,[20],-2.11%
N#Cc1ccc2c(-c3ccnc(NC4CC4)n3)c(-c3ccc(F)cc3)nn2c1,inhibition,[1],0.56%
same,inhibition,[2],0.7%
same,inhibition,[3],-0.38%
same,inhibition,[4],0.81%
same,inhibition,[5],5.38%
same,inhibition,[6],2.63%
same,inhibition,[7],4.13%
same,inhibition,[8],0.19%
same,inhibition,[9],2.06%
same,inhibition,[10],5.83%
same,inhibition,[11],46%
same,inhibition,[12],0.85%
same,inhibition,[13],3.35%
same,inhibition,[14],6%
same,inhibition,[15],30.2%
same,inhibition,[16],0.26%
same,inhibition,[17],1.31%
same,inhibition,[18],1.49%
same,inhibition,[19],1.55%
same,inhibition,[20],-1.26%
O=C1Nc2ccccc2/C1=C1\CCc2cc(O)ccc21,inhibition,[1],70.9%
same,inhibition,[2],44.8%
same,inhibition,[3],80.5%
same,inhibition,[4],53.7%
same,inhibition,[5],93.4%
same,inhibition,[6],6.67%
same,inhibition,[7],16.1%
same,inhibition,[8],12.1%
same,inhibition,[9],52.6%
same,inhibition,[10],23.3%
same,inhibition,[11],66.8%
same,inhibition,[12],7.68%
same,inhibition,[13],9.97%
same,inhibition,[14],17.6%
same,inhibition,[15],58.9%
same,inhibition,[16],20.8%
same,inhibition,[17],58.5%
same,inhibition,[18],15.1%
same,inhibition,[19],52.4%
same,inhibition,[20],-4.52%
COc1ccc2ncn(-c3cc(O[C@H](C)c4ccccc4C(F)(F)F)c(C(N)=O)s3)c2c1,inhibition,[1],5.59%
same,inhibition,[2],1.15%
same,inhibition,[3],7.77%
same,inhibition,[4],-1.97%
same,inhibition,[5],-0.3%
same,inhibition,[6],35.2%
same,inhibition,[7],80.7%
same,inhibition,[8],0.64%
same,inhibition,[9],4.67%
same,inhibition,[10],0.55%
same,inhibition,[11],3.61%
same,inhibition,[12],0.25%
same,inhibition,[13],-0.57%
same,inhibition,[14],1.05%
same,inhibition,[15],4.03%
same,inhibition,[16],1.43%
same,inhibition,[17],22.5%
same,inhibition,[18],0.2%
same,inhibition,[19],18.8%
same,inhibition,[20],0.64%
